Three compounds from PubChem BioAssay (NCATS) can be followed below.

“And” between values parts separate entries of the source, which are not always exact repeats. Equal entries are not always repeated. Records with an inconclusive call do not appear. The source made the active and inactive calls. Unless noted, the call rests on the fitted dose curve; in most records, active means well fitted curve in the direction sought with a large enough effect; inconclusive means small, poorly fitted or top-dose-only effect, or another doubt; inactive means no such curve, though single readings can be large; an effect the other way counts as inactive or inconclusive.

In test [1] the target is Hexokinase-4 (Homo sapiens) + Glucokinase regulatory protein (Homo sapiens) (UniProt P35557+Q14397). Kind of test: qHTS assay for inhibitors of recombinant human GCK-GKRP interaction: HTRF assay (AID 743207).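 Further: 0% = DMSO with GCK present and -100% = DMSO wells lacking GCK.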 The method in brief:
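Steps: dispense GCK–GKRP complex (5 nM each, GST- and FLAG-tagged) with 2 uM S6P; pin in compounds; add XL665/Eu-cryptate-labelled antibodies; incubate 60 min at room temperature; read time-resolved FRET at 665 and 615 nm.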

A short description of test [2]: qHTS Assay for Identifying Gametocytocidal Compounds (AID 743244).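 Further: on the % scale 0 is the no-effect control and ±100 the full control effect; actives lower the fluorescent signal which means gametocytes are killed.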 As to conditions: P. falciparum 3D7 stage III-V gametocytes, alamarBlue, 72 h; max response: stronger effect = lower value. The method, boiled down:
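In this qHTS viability screen, late-stage 3D7 gametocytes are incubated with compound for 72 h, then with alamarBlue for 24 h; reduced resorufin fluorescence marks killing.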
On the technique in general: Quantitative high-throughput screening tests each substance at several concentrations.

Test [3] is described as follows: qHTS profiling for inhibitors of Plasmodium falciparum (3D7) proliferation (AID 743322; call rule not given here;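 further: infected erythrocytes exposed to compound for 72 h before lysis; 100% = DMSO vehicle wells and 0% = 0.29 µM artemisinin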). As to conditions: P. falciparum 3D7 proliferation; at 28.7 µM (top of the series) unless noted. The method, boiled down: (§1)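 Erythrocytes infected with P. falciparum (0.3% parasitemia, 2.5% hematocrit) incubated with compounds 72 h at 37 C, 5% CO2. Lysis with saponin/Triton buffer containing SYBR Green I, overnight at room temperature in the dark; DNA fluorescence (485/535 nm) normalised to 0.29 uM artemisinin and DMSO.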

Test [4] is described as follows: qHTS profiling for inhibitors of Plasmodium falciparum (DD2) proliferation (AID 743323; call rule not given here). As to conditions: lower = more inhibition; at 28.7 µM (top of the series) unless noted. The method in brief: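 Parasite proliferation measured via DNA-dye fluorescence, as uninfected erythrocytes lack DNA. Cultures at 0.3% parasitemia and 2.5% hematocrit incubated 72 h with compound; signal scaled between vehicle and 0.29 uM artemisinin wells.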

Test [5] can be described thus: qHTS profiling for inhibitors of Plasmodium falciparum (HB3) proliferation (AID 743324).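 Further: 100% = DMSO vehicle wells and 0% = artemisinin-treated control wells.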 As to conditions: Plasmodium falciparum HB3 blood-stage proliferation; at 28.7 µM (top of the series) unless noted. The method in brief:
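P. falciparum HB3 grown in erythrocytes (0.3% parasitemia, 2.5% hematocrit final) with compound for 72 h at 37 C, 5% CO2. Parasite DNA detected by SYBR Green after saponin/triton lysis overnight; normalized to 0.29 uM artemisinin and DMSO.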

Test [6] can be described thus: qHTS profiling of the MIPE4 collection as inhibitors of Plasmodium falciparum (3D7) proliferation (AID 743344; call rule not given here). As to conditions: P. falciparum 3D7 in erythrocytes, SYBR Green DNA fluorescence, 72 h; at 28.5 µM (top of the series) unless noted. The method, boiled down:
as §1

Test [7] can be described thus: qHTS profiling of the MIPE4 collection as inhibitors of Plasmodium falciparum (DD2) proliferation (AID 743345; call rule not given here). As to conditions: P. falciparum Dd2 in erythrocytes, SYBR Green DNA, 72 h; at 28.5 µM (top of the series) unless noted. The method in brief: as §1
Test [8] in a line: qHTS profiling of the MIPE4 collection as inhibitors of Plasmodium falciparum (DD2) proliferation (Rep 2) (AID 743346; call rule not given here). As to conditions: P. falciparum Dd2 in erythrocytes, SYBR Green DNA, 72 h; at 28.5 µM (top of the series) unless noted. The method, boiled down: as §1
Test [9] in a line: qHTS profiling of the MIPE4 collection as inhibitors of Plasmodium falciparum (HB3) proliferation (AID 743347; call rule not given here;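 further: plate controls were DMSO vehicle wells for no effect and artemisinin wells for full effect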). The following applies: P. falciparum HB3 in erythrocytes, SYBR Green DNA, 72 h; at 28.5 µM (top of the series) unless noted. The method in brief:
as §1

Test [10] is described as follows: Cell Proliferation Assay Versus the ED40515 IL2 Dependent ATL cell lines (AID 1053195; calls by dose curve). The following applies: ED40515 IL2-dependent ATL cells. The method, boiled down:
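IL2-dependent ED40515 ATL cells grown with IL2, 1000 cells/well in phenol red-free RPMI + 5% FBS, exposed 48 hours at 37C. Viability by CellTiter-Glo luminescence after 15 min at RT; 9.2 uM bortezomib as control.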

Test [11] is described as follows: High-throughput drug toxicity screening in the BPDCN cell line Gen2.2 (AID 1224824; call rule not given here;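 further: cells exposed to compounds for 48 h before reading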). As to conditions: Gen2.2 BPDCN cells; at 45.8 µM (top of the series) unless noted. The method, boiled down:
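Gen2.2, 500 cells/well, phenol red-free RPMI/10% FBS/Pen-Strep; 48 h cpd, 37 °C/5% CO2; CTG lum, 15 min RT. Norm: DMSO = 100%, bortezomib 9.2 uM final = 0%.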

A short description of test [12]: High-throughput drug toxicity screening in the BPDCN cell line Cal-1 (AID 1224825; call rule not given here). As to conditions: Cal-1 BPDCN cell viability, qHTS; at 45.8 µM (top of the series) unless noted. The method, boiled down:
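500 Cal-1 cells/well, RPMI + glutamine + 10% FBS (phenol red-free); cpd added by pin tool; 48 h, 37C, 5% CO2; CTG 15 min RT, lumi read. Normalised: DMSO 100%, bortezomib 9.2 uM 0%.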

Test [13] can be described thus: qHTS assay for measurement of the activity of small molecule inhibitors on Zika virus induced Caspase-3 activity in human iPSC derived neural progenitor cells (hNPCs) (AID 1224857). Further: % of control where 0% means no effect; nearly all actives have a fitted effect of over 65% in size. The method in brief:
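In medium with heparin 2 ug/ml and cyclopamine 2 uM, hNPCs (350 cells/well) received compound for one hour and then Zika virus at 2 FFU/cell; caspase activity was measured by Caspase-Glo 3/7 luminescence 6 h post-infection.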

Test [14] in a line: qHTS assay for measurement of the activity of small molecule inhibitors on Zika virus induced Caspase-3 activity in human astrocytoma cells (AID 1224859).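 Further: plate controls were ZIKV-infected untreated cells for no effect and uninfected cells for full effect.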 The method in brief:
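A cell-based luminescent caspase-3/7 assay used SNB-19 cells infected with ZIKV (2 FFU/cell) for 6 h following 1 h compound pretreatment.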

Test [15] in a line: qHTS Screen of the MIPE 4.0 Collection Against Ewings Sarcoma (TC71) (AID 1259253). Further: nearly all actives have a fitted effect of over 40% in size. Further: potency means the concentration at half of the fitted maximal effect. The method, boiled down:
(§2)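 CellTiter-Glo luminescence after 48 h compound exposure (titration) gave viability; percent activity used DMSO-treated cells as no inhibition and medium-only wells as full inhibition. Cells grown in RPMI/5% FBS, dosed 4 h post-seeding.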

Test [16] is described as follows: qHTS Screen of the MIPE 4.0 Collection Against Ewings Sarcoma (EW8) (AID 1259255).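 Further: 100% = DMSO-treated cells and 0% = medium-only wells without cells; nearly all actives have a fitted effect of over 35% in size.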 The method in brief:
as §2

The nature of test [17]: qHTS Screen of the MIPE 4.0 Collection Against Ewings Sarcoma (RDES) (AID 1259252). Further: nearly all actives have a fitted effect of over 35% in size. Further: potency means the concentration at half of the fitted maximal effect. The method, boiled down:
as §2

The nature of test [18]: qHTS assay for cell viability of HEK293 cells (AID 743288). Further: on the % scale 0 is the no-effect control and ±100 the full control effect; nearly all actives have a fitted effect of over 50% in size. As to conditions: ATP luminescence (CellTiter-Glo), 18 h; max response: stronger effect = lower value. The method in brief: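 The Tox21 protocol used parental HEK293 cells treated for 18 h at 37 C with compounds delivered by pintool; ATP-coupled luminescence after 30 min at room temperature gave viability.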
A short description of test [19]: qHTS assay for cell viability of the p53RE-bla HCT-116 cell line (AID 743292). Further: on the % scale 0 is the no-effect control and ±100 the full control effect; nearly all actives have a fitted effect of over 55% in size. The method in brief: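 CellSensor p53RE-bla HCT-116 cells (4,000/well) pre-incubated 5 h at 37 C, then exposed to compounds in DMSO for 16 h at 37 C. Viability read as ATP content by CellTiter-Glo luminescence after 30 min at room temperature.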

Chain of Hexokinase-4 (Homo sapiens) + Glucokinase regulatory protein (Homo sapiens) (P35557 whole entry, looked up): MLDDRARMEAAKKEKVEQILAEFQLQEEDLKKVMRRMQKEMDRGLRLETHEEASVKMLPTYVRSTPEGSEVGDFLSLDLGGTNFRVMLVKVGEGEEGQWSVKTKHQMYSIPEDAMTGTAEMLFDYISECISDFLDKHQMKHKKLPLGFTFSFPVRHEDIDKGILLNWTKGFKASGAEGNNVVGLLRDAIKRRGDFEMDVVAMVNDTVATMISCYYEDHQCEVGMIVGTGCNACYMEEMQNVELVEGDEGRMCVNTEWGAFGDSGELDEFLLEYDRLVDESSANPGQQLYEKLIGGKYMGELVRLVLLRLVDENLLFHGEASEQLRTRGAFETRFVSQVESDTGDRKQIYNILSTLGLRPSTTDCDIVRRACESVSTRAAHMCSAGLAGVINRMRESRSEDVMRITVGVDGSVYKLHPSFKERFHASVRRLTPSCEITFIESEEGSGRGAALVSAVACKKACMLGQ
Chain of Hexokinase-4 (Homo sapiens) + Glucokinase regulatory protein (Homo sapiens) (Q14397 whole entry, looked up): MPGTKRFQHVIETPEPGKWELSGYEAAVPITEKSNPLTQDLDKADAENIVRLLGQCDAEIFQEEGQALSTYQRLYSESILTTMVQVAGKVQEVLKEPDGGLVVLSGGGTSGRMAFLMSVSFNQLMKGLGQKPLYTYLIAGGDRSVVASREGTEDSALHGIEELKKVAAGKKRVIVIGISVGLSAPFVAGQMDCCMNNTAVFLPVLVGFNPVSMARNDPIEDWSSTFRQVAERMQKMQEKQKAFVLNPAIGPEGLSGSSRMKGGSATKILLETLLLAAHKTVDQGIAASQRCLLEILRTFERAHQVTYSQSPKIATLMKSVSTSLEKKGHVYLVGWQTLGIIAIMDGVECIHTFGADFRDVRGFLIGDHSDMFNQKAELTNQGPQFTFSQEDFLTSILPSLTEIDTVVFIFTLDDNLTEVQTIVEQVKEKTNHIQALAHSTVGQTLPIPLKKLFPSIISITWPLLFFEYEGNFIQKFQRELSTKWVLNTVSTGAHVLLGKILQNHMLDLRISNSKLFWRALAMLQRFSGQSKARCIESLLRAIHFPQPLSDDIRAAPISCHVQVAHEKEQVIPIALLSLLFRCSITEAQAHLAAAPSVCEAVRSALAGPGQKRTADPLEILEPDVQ

`CCC(C)N(C)C(=O)c1cc2ccccc2c(-c2ccccc2Cl)n1` (stereo not given): the outcome in [1] was inactive. The max response in test [2] was 24.9% (inactive). This compound also yielded a remaining parasite growth % (stronger effect = lower value) in test [3] of 86.5%. Besides, the activity, percent of control in [4] was 80.9%. The compound also gave a remaining proliferation (% of control), lower = more inhibition in [5] of 42%. In [6], this compound displayed a parasite growth, % of DMSO control of 39%. Besides, the parasite growth remaining, % of DMSO control (lower = more inhibition) in test [7] stood at 83.4%. In test [8], the parasite growth, % of control (lower = inhibition) was 53.7%. In addition, the growth, % of control in test [9] was determined as 53.6%. In addition, the Potency in [10] was 11.8 µM (active); in [15], 23.5 µM (active). Further, the cell viability, % of control (lower = more cytotoxic) in test [11] amounted to 95%. The compound further returned a viability (% of control) in [12] of 94.3%. In addition, the Potency entry in test [13], in [14] and in test [16] was “inactive” in each case.

As to `O=C(Nc1cccnc1)N1CCC(Cc2cccc(Oc3ccc(C(F)(F)F)cn3)c2)CC1`, the max response in test [2] was -7.98% (inactive). The remaining parasite growth % (stronger effect = lower value) in [3] worked out at 8.79%. The compound further displayed an activity, percent of control in test [4] of 24.9%. Further, in test [5], the remaining proliferation (% of control), lower = more inhibition came out at 4.06%. This compound displayed a parasite growth, % of DMSO control in [6] of 14.7%. Besides, the parasite growth remaining, % of DMSO control (lower = more inhibition) in test [7] turned out to be 52.2%. The compound further yielded a parasite growth, % of control (lower = inhibition) in [8] of 21%. The growth, % of control in test [9] stood at 5.3%. The Potency is 5.9 µM (active) in test [10], 18.7 µM (active) in test [17] and 16.6 µM (active) in test [15]. In addition, in [11], the cell viability, % of control (lower = more cytotoxic) worked out at 147%. This compound also showed a viability (% of control) in test [12] of 52.7%. In addition, the Potency entry in test [13] and in test [14] was “inactive” each time.

As for `Cc1[nH]c(=O)c(C#N)cc1-c1ccncc1`, the result in [1] was inactive. Also, the max response in test [2] is -5.95% (inactive) and 11% (inactive) and 13.2% (inactive); in test [18], 7.32% (inactive). For the same compound, the Potency entry in [19], in test [13], in test [14], in [17], in test [15] and in [16] was “inactive” throughout. This compound gave a parasite growth, % of DMSO control in [6] of 15.2%. Also, in test [7], the parasite growth remaining, % of DMSO control (lower = more inhibition) stood at 14.6%. The compound also yielded a parasite growth, % of control (lower = inhibition) in [8] of 36.4%. In [11], the cell viability, % of control (lower = more cytotoxic) was found to be 244%. In test [12], this compound yielded a viability (% of control) of 23%.
